The source of these data is PubChem BioAssay.

Experiment [1] relates to Plasmodium falciparum Sir2 (PF13_0152, Sir2A). The experiment can be described thus: Plasmodium falciparum Sir2A binding compounds – biochemical, small-molecule microarray, 635 nm fluorescence, primary screen (AID 1098).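 Further: score merges spot fluorescence intensity with its signal-to-noise ratio.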 The note with it: fluorescence 635 nm, higher = more signal.
The nature of experiment [2]: probe aDKK1 binding to arrayed compounds – biochemical, biotinylated probe, 635/667 nm fluorescence, primary screen (AID 1099).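 Further: score merges 667nm spot fluorescence with signal to noise across triplicate slides.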 The settings on record: small-molecule microarray, higher = more signal.
The nature of experiment [3]: probe aCHRDL2 binding to arrayed compounds – biochemical, biotinylated probe, 635/667 nm fluorescence, primary screen (AID 1100). The settings on record: small-molecule microarray, higher = more signal.
Experiment [4] can be described thus: change in splice reporter luminescence, either direction, cell-based, HEK293, spliceosome inhibition project, primary screen (AID 1101).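 Further: HEK293 cells carrying a splicing-competent luciferase reporter gene; test concentration not given here.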 The settings on record: HEK293 splicing luciferase reporter, 24 h, higher = more signal, called active from +8 up or from −8 down. For orientation: A reporter such as luciferase makes a cellular process visible.
The target of experiment [5] is Fibroblast growth factor 10 (Homo sapiens) (UniProt O15520). The experiment can be described thus: compounds binding fibroblast growth factor 10 – biochemical, small-molecule microarray, 635 nm fluorescence, primary screen (AID 1102). The note with it: FGF10 binding, fluorescence 635 nm, higher = more signal.
Experiment [6] deals with glycogen synthase kinase-3 (GSK3A per assay name; protocol says GSK3B). The experiment can be described thus: compounds binding glycogen synthase kinase-3 – biochemical, small-molecule microarray, 635 nm fluorescence, GSK3A, primary screen (AID 1103). Further: the record names both GSK3A and GSK3B. The settings on record: fluorescence 635 nm, higher = more signal.
In experiment [7] the target is Epidermal growth factor receptor (Homo sapiens) (UniProt P00533). The experiment is described as follows: compounds binding epidermal growth factor receptor – biochemical, small-molecule microarray, 635 nm fluorescence, primary screen (AID 1104).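 Further: score merges 667 nm emission intensity with spot signal to noise over triplicate slides.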 The note with it: EGFR binding, higher = more signal.
For experiment [8], the target named is Follistatin-related protein 3 (Homo sapiens) (UniProt O95633). The experiment can be described thus: compounds binding follistatin-related protein 3 – biochemical, small-molecule microarray, 635 nm fluorescence, primary screen (AID 1105).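 Further: score merges emission near 667 nm and signal to noise per printed spot across three slides.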 The note with it: FSTL3 binding, higher = more signal.
Experiment [9] concerns the target Dickkopf-related protein 1 (Homo sapiens) (UniProt O94907). The experiment can be described thus: small molecules binding DKK1 protein – biochemical, small-molecule microarray, 635 nm fluorescence scan, primary screen (AID 1106).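 Further: score merges emission near 667 nm with signal to noise over three replicate slides.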 The settings on record: higher = more signal.
The subject of experiment [10] is Inhibin beta A chain (activin A). The experiment is described as follows: small molecules binding activin A – biochemical, small-molecule microarray, 635 nm fluorescence scan, primary screen (AID 1107).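 Further: mouse activin A protein probed at 4.33 µg/mL on printed slides; score merges bound-protein fluorescence near 667 nm with spot signal-to-noise.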 The settings on record: INHBA, higher = more signal.
Experiment [11] has as its system Human papillomavirus type 1a protein E7 (residues 44-93). The experiment can be described thus: small molecules binding HPV E7 44-93 – biochemical, small-molecule microarray, residues 44-93, 635 nm fluorescence, primary screen (AID 1108).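 Further: E7 fragment applied at 1 µg/mL in TBST for 1 h at 4 C; score combines spot fluorescence with its signal to noise ratio.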 The note with it: fluorescence 635 nm, higher = more signal.
A short description of experiment [12]: hepatitis C replication reporter changes, two-sided – Huh7 cells, luciferase reporter, HCV replication inhibitor project, primary screen (AID 1109).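 Further: huh7 hepatoma cells harbouring a luciferase neomycin HCV replicon reporter; luciferase luminescence as measure of HCV replicon replication; test concentration not given here.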 The note with it: Huh7 HCV replicon luciferase reporter, 48 h; higher = more signal.
Experiment [13] concerns the target Left-right determination factor 2 (Homo sapiens) (UniProt O00292). The experiment is described as follows: small molecules binding LEFTY2 protein – biochemical, small-molecule microarray, 635 nm fluorescence scan, primary screen (AID 1110). The settings on record: higher = more signal.
In experiment [14] the target is Calmodulin-1 (Homo sapiens) (UniProt P0DP23). The experiment is described as follows: small molecules binding calmodulin-1 with EGTA – biochemical, small-molecule microarray, Cy5-labelled CALM1, profiling panel (AID 1111).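 Further: labelled calmodulin applied in Tris saline Tween buffer holding calcium plus EGTA and DTT.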 The note with it: Cy5-CALM1 binding fluorescence, higher = more signal.
Experiment [15] has the same target. The experiment can be described thus: small molecules binding Ca-loaded calmodulin-1 – biochemical, small-molecule microarray, Cy5-labelled CALM1, plus calcium, artefact control for SMM control-protein annotation, profiling panel (AID 1112).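 Further: score merges spot fluorescence with signal to noise from triplicate slides.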 The settings on record: Cy5-CALM1 binding fluorescence, higher = more signal.
Experiment [16] is described as follows: probe aWnt5a binding to arrayed compounds – biochemical, biotinylated probe, 635/667 nm fluorescence, primary screen (AID 1113).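 Further: score merges 667 nm fluorescence intensity with signal-to-noise per printed feature.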 The settings on record: small-molecule microarray, higher = more signal.
Experiment [17] can be described thus: probe aShh binding to arrayed compounds – biochemical, biotinylated probe, 635/667 nm fluorescence, primary screen (AID 1114).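 Further: probe is biotin-labelled aShh protein from a stem cell growth factor screen; measures binding of labelled protein to compounds printed on the slide; score merges feature fluorescence at 667 nm with signal-to-noise.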 The note with it: small-molecule microarray, higher = more signal.
The nature of experiment [18]: probe aNog binding to arrayed compounds – biochemical, biotinylated probe, 635/667 nm fluorescence, primary screen (AID 1115).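 Further: probe is biotinylated aNog protein used at 0.15 µg/mL for 1 h at 4 C; z-score combines 667 nm fluorescence of each spot with its signal to noise.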 The settings on record: small-molecule microarray, higher = more signal.
In experiment [19] the target is Torsin-1A-interacting protein 1 (Homo sapiens) (UniProt Q5JTV8). The experiment can be described thus: compound microarray binding of lysate hLAP1 – cell lysate, small-molecule microarray, COS7 lysate, 635/667 nm fluorescence, primary screen (AID 1116). The note with it: 635 nm fluorescence, higher = more signal.
Experiment [20] deals with Alpha-bungarotoxin (Bungarus multicinctus) (UniProt P60615). The experiment is described as follows: compounds binding labelled alpha-BTX control protein – biochemical, small-molecule microarray, Alexa647 label, 635/667 nm fluorescence, artefact control for SMM control protein annotation, profiling panel (AID 1117). The settings on record: alpha-BTX-A647 binding fluorescence, higher = more signal.

Activity calls are given as the source filed them.

Chain of Torsin-1A-interacting protein 1 (Homo sapiens) (Q5JTV8 whole entry, looked up): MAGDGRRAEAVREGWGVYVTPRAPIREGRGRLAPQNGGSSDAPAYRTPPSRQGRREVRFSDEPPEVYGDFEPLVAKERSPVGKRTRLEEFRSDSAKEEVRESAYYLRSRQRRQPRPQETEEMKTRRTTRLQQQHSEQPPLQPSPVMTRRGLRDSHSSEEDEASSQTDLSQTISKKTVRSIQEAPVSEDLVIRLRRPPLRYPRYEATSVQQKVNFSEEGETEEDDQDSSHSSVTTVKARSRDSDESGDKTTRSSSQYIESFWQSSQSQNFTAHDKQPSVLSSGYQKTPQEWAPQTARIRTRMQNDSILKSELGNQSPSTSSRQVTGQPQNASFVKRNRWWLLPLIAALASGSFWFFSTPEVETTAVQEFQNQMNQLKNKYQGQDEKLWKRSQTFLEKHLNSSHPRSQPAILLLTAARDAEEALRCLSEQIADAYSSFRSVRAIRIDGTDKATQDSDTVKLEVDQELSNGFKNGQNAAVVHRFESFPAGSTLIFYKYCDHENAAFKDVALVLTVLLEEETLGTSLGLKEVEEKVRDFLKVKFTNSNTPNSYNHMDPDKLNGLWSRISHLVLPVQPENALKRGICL
Chain of Epidermal growth factor receptor (Homo sapiens) (P00533 whole entry, looked up): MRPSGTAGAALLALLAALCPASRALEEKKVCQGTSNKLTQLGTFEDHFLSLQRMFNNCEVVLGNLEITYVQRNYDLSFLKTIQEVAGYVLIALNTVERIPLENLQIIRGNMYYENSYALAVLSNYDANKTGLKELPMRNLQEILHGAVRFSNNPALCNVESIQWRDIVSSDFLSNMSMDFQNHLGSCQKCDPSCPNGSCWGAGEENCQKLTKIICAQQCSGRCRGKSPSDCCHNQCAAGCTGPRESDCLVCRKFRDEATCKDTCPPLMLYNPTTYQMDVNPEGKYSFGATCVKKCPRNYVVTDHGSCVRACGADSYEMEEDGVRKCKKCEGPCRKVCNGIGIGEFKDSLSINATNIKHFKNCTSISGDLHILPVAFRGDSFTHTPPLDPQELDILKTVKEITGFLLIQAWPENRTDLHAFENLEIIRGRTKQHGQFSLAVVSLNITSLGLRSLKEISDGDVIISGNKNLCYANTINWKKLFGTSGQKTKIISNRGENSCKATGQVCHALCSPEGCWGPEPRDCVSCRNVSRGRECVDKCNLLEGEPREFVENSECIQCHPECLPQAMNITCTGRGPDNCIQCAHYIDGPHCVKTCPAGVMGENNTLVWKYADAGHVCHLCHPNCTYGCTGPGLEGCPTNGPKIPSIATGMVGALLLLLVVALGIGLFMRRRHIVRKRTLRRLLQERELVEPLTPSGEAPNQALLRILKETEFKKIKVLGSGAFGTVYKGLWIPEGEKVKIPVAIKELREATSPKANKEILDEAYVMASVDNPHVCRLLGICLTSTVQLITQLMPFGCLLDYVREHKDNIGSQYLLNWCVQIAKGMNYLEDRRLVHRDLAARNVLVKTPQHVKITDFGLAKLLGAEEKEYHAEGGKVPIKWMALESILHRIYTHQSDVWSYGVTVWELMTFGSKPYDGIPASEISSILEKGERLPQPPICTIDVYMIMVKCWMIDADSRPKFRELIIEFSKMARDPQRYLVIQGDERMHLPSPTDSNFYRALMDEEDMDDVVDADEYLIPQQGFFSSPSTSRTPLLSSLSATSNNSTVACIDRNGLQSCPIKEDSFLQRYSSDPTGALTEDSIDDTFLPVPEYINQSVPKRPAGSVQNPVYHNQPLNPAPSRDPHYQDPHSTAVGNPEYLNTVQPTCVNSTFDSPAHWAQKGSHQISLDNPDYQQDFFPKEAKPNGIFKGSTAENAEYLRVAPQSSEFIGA
Chain of Left-right determination factor 2 (Homo sapiens) (O00292 whole entry, looked up): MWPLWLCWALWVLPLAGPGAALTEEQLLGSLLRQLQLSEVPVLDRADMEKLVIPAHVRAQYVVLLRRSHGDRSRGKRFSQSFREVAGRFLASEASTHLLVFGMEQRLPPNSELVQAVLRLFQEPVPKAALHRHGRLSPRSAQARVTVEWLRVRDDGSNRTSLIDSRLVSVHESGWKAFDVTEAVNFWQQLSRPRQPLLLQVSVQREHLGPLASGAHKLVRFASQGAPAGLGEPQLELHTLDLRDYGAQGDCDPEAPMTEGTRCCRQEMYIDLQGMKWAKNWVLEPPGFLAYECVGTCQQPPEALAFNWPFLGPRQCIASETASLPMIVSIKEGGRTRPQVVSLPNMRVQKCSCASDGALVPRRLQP
Chain of Follistatin-related protein 3 (Homo sapiens) (O95633 whole entry, looked up): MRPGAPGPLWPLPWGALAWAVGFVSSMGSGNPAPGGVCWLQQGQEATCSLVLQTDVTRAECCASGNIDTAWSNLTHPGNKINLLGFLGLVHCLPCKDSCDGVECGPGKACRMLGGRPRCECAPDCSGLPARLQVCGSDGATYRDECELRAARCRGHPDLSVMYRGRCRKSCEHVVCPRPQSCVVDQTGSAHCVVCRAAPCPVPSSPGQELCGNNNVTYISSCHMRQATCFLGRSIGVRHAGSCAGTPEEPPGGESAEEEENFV
Chain of Alpha-bungarotoxin (Bungarus multicinctus) (P60615 whole entry, looked up): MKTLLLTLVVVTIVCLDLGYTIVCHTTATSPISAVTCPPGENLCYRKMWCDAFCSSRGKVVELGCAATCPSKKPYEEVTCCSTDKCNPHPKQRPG
Chain of Dickkopf-related protein 1 (Homo sapiens) (O94907 whole entry, looked up): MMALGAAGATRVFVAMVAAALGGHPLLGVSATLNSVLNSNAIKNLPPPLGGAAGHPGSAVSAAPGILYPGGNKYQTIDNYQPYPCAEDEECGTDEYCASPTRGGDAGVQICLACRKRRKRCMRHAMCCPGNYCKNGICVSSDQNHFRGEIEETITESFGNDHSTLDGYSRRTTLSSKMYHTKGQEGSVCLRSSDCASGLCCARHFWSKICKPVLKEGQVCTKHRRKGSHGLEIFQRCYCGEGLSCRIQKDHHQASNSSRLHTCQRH
Chain of Fibroblast growth factor 10 (Homo sapiens) (O15520 whole entry, looked up): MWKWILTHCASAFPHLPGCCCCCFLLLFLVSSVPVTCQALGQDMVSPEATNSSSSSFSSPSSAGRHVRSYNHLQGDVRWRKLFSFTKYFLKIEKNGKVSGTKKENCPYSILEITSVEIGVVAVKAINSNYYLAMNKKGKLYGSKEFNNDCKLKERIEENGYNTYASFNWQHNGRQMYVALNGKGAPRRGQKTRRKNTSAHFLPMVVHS

For `C=C(COC)/C(=C/C[C@@H](OC(C)=O)c1ccc(CO)o1)c1cnc2ccccc2c1`, the composite z-score in experiment [1] was 0.974; in [2], 0.201; in experiment [3] it was -0.189; in [5] it was 1.46; in experiment [6] it was 1.32; in experiment [7] it was 1.57. In addition, the composite z-score in experiment [8] was 1.5; in experiment [9], 1.13; in experiment [10], 1.74; in experiment [11] it was 1.31; in [13], 1.07; in experiment [14], 0.0708. Further, the composite z-score in experiment [15] is -0.6; in experiment [16], -0.0425; in experiment [17] it was -0.0146; in [18], 0.256; in [19] it was 2.19; in experiment [20], 2.76. Further, the z-score in experiment [4] was -0.683 (inactive); in experiment [12], -0.638.

Consider `CN1C(=O)C2C=CC(C(O)C3=C[C@H]4C[C@@H](C3)C4(C)C)N(Nc3ccccc3)C2C1=O` (stereo not given in full), for which the composite z-score in [1] came to 0.46; in experiment [2] it was 0.462; in [3], 0.63; in experiment [5], 0.944; in experiment [6] it was 0.776; in experiment [7] it was 0.356. For the same compound, the composite z-score in [8] turned out to be 1.19; in [9], 0.109; in experiment [10], 1.42; in experiment [11], 1.41; in experiment [13] it was 0.269; in [14] it was 0.18. Also, the composite z-score in [15] is -0.162; in [16] it was 0.14; in [17], 0.13; in [18], 0.612; in [19], 0.802; in [20] it was 0.647. Besides, the results for the z-score in [4] and in experiment [12] were 0.757 (inactive) and -0.181, respectively.

For `CCCCN1CC=CC23O[C@@H]4C=CCOC(=O)[C@@H]4[C@H]2C(=O)N(CCCCCO)[C@@H]3C1=O` (stereo not given in full), the composite z-score in [1] is 1.15; in experiment [2], -0.159; in [3] it was 0.641; in [5], -0.828; in experiment [6], -0.656; in [7], -0.945. Also, the composite z-score was -1.39 in [8]; -1.03 in experiment [9]; -0.0355 in [10]; -0.524 in experiment [11]; -1.53 in [13]; -0.615 in [14]. Also, the composite z-score in experiment [15] is -0.363; in experiment [16], -0.124; in [17] it was 0.627; in experiment [18] it was 0.151; in experiment [19] it was 1.95; in [20], -1.47. The z-score in experiment [4] is -0.248 (inactive); in experiment [12] it was 0.536.

With `CCCCCCC#C[Si](O[C@H](c1ccccc1)c1cn([C@H](CO)Cc2ccccc2)nn1)(C(C)C)C(C)C`, the composite z-score was 0.984 in experiment [1]; -0.35 in [2]; -0.101 in experiment [3]; 0.629 in [5]; 0.166 in experiment [6]; -0.525 in experiment [7]. Moreover, the composite z-score in [8] was -0.25; in experiment [9], -0.15; in experiment [10], -0.33; in experiment [11], 0.205; in experiment [13], -0.154; in [14], -0.27. In addition, the composite z-score in experiment [15] was 0.105; in experiment [16], -0.096; in [17], 0.298; in [18], -0.443; in experiment [19], 0.8; in [20], -0.218. Also, the z-score in [4] was -0.77 (inactive); in experiment [12], -0.462.

As for `CN(C)C(=O)[C@@]1(Cc2ccccc2CN=[N+]=[N-])N=C(c2ccc(OCCCO)cc2)O[C@H]1c1ccccc1`, the composite z-score in experiment [1] was 1.67; in experiment [2], -0.274; in experiment [3], 1.01; in experiment [5], 1.21; in experiment [6] it was 0.585; in [7] it was -0.333. For the same compound, the composite z-score in experiment [8] was -0.283; in experiment [9], -0.766; in experiment [10], 0.823; in experiment [11], 0.993; in experiment [13], -0.498; in experiment [14] it was 0.691. Further, the composite z-score was 0.46 in experiment [15]; 0.0077 in experiment [16]; -0.0243 in experiment [17]; 1.83 in [18]; 1.43 in experiment [19]; 1.33 in [20]. In addition, the z-score in [4] was 0.249 (inactive); in experiment [12], -2.96.

For the compound `CCN(CC)c1ccc(N2CC=CC34O[C@@H]5/C=C\CCCOC(=O)C5[C@H]3C(=O)N(CCO)[C@@H]4C2=O)cc1` (stereo not given in full), the composite z-score was 1.1 in experiment [1]; -0.221 in experiment [2]; 0.63 in experiment [3]; -1.12 in [5]; -0.404 in [6]; -1.28 in [7]. Besides, the composite z-score is -0.957 in experiment [8]; -1.14 in experiment [9]; 0.0809 in experiment [10]; -0.0422 in [11]; -0.85 in [13]; -0.557 in experiment [14]. Besides, the composite z-score is 0.172 in experiment [15]; -0.113 in experiment [16]; -0.0769 in experiment [17]; -0.406 in experiment [18]; -0.233 in [19]; -0.259 in experiment [20]. Moreover, the results for the z-score in [4] and in experiment [12] were -0.375 (inactive) and -0.684, respectively.
